# Screening data from PubChem BioAssay.
# In the library only some 2.4% were active in any assay of this set; here they are far more common.
# D2 PAM-1: Beta-Arrestin HTS for Positive Allosteric Modulators of the Human D2 Dopamine Receptor: Potentiators; DiscoveRx D2 beta-arrestin cells, luminescence, 90 min; 100% = 57 uM dopamine signal; potentiation, % (concentration not given with the values); actives 0.23% (n = 360,000); in the data active means potentiation above about 50%; inconclusive means mostly about 30% to 49%
#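 PathHunter beta-arrestin assay in DiscoveRx D2 cells. Compounds were added with an EC20 of dopamine (50 nM final) for 90 min at 37 deg C. Luminescence was read 1 h after detection reagent, with 57 uM dopamine as the EC100 control.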
# D2 ag-1: HTS Assay for Allosteric Agonists of the Human D2 Dopamine Receptor: Primary Screen for Agonists; D(2) dopamine receptor (Homo sapiens), P14416; HEK293 T-REx D2 cells, calcium flux agonist mode; activation, % at 2 µM; actives 0.53% (n = 340,000);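 active means activation over 3 SD above normal in the single-dose calcium agonist read, cut at about 30% in these data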; further: 0% is about no effect
#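 HEK293 Trex D2 cells, tetracycline-induced, o/n 30 C 5% CO2; no-wash Ca dye, RT 30–90 min; 10-cycle baseline, 23 nl cpd added, kinetic Ca read 180 s; agonist hits = positive Ca response.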
# D2 ag-2: Beta-Arrestin HTS for Positive Allosteric Modulators of the Human D2 Dopamine Receptor: Agonists | D(2) dopamine receptor (Homo sapiens), P14416 | actives 0.084% (n = 360,000) | activation, % (no concentration beside the values) | AID 624465, 2012 | DiscoveRx PathHunter D2 beta-arrestin, luminescence, 90 min; 100% = 57 uM dopamine signal; in the data active means activation above about 40%; inconclusive means between about 15% and that limit
#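 DiscoveRx PathHunter D2 beta-arrestin cells (2,100/well) attached overnight, then compound-stimulated 90 min at 37 C in HBSS/10 mM HEPES/0.1% Tween-20 buffer; beta-galactosidase complementation read by luminescence after 1 h at ambient temperature. Dopamine 57 uM final (EC100) as control.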
# D2 PAM-2: HTS Assay for Positive Allosteric Modulators of the Human D2 Dopamine Receptor: Primary Screen for Potentiators; actives 0.34% (n = 340,000); D(2) dopamine receptor (Homo sapiens), P14416; potentiation, % at 10 µM; HEK293 T-REx D2, calcium flux, EC20 dopamine potentiation; AID 485347, 2010;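 active means potentiation over 3 SD above the plate norm, cut at about 30% in these data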; further: 0% is about no effect
#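 Tetracycline-induced HEK293 T-REx cells force-coupled to calcium signalling expressed D2; compounds were pin-added after a 10 s baseline, read kinetically 180 s, then an EC20 dopamine challenge followed with a further 180 s calcium read.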
# D2 antagonist: HTS Assay for Allosteric Antagonists of the Human D2 Dopamine Receptor: Primary Screen for Antagonists; HEK293 TREx D2 cells, calcium flux, dopamine EC80; inhibition, % at 10 µM; actives 2% (n = 340,000); in the data active means inhibition above about 30%; inactive means below that, where a call was filed; further: 0% is about no effect
#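 Tetracycline-induced HEK293 T-REx cells expressing D2 force-coupled to calcium signalling were dye-loaded, exposed to compound for 180 s, then challenged with an EC80 of dopamine; calcium flux was followed kinetically for a further 180 s.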
# D3 arrestin ag: qHTS of D3 Dopamine Receptor Agonist: D3 Dopamine Receptor B-arrestin Agonist Confirmatory Assay. shares compounds with D2 ag-1. actives 4% (n = 2,300). DiscoveRx D3 beta-arrestin cells, luminescence, 90 min. AID 720506, 2013. Potency, µM (highest dose often 76.9 µM), inactives show at the top dose activation, hits mostly activators;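 further: potency means the concentration at half of the fitted maximal effect; 100% = dopamine control response; nearly all actives have a fitted effect of over 70% in size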
# Target sequence (P35462 whole entry, looked up): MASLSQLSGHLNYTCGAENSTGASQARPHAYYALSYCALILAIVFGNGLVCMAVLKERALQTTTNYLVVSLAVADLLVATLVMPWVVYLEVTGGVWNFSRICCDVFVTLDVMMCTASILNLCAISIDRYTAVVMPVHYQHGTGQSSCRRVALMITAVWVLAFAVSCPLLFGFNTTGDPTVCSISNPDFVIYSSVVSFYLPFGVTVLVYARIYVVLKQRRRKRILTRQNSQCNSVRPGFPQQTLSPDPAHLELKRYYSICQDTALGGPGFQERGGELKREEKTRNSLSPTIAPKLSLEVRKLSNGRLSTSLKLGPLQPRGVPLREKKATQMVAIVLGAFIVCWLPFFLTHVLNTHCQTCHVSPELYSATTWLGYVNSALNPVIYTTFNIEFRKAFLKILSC
# D2 ag-3: qHTS of D3 Dopamine Receptor Agonist: D2 Dopamine Receptor B-arrestin Agonist Counterscreen. shares compounds with D2 ag-1. DiscoveRx PathHunter D2 beta-arrestin, luminescence, 90 min; response scale: percent relative to full dopamine signal. Potency, µM (doses to about 76.9 µM), without a hit: at the top dose activation, actives largely listed as activators. actives 5.9% (n = 2,300). AID 720507, 2013; further: potency means the concentration at half of the fitted maximal effect; % of control where 0% means no effect; nearly all actives have a fitted effect of over 70% in size
# The depositor's hits bear a star; ? = inconclusive; · = not tested or not shown. Unless noted, the call rests on the fitted dose curve; in most records, active means well fitted activation curve with a large enough effect; inconclusive means small, poorly fitted or top-dose-only effect; inactive means flat fitted curve, though single readings scatter.
SMILES,D2 PAM-1,D2 ag-1,D2 ag-2,D2 PAM-2,D2 antagonist,D3 arrestin ag,D2 ag-3
COc1ccc(C(=O)/C=C/Nc2ccc([N+](=O)[O-])cc2C)c(OC)c1,-6,-1,-3,1,-9,·,·
COc1ccccc1CNC(=O)COC(=O)c1ccc(N2CCCC2=O)cc1,-3,2,-2,-18,12,11%,2%
Cn1c(CCN2CCN(c3ccccn3)CC2)nc2cc(NC(=O)COc3ccc(Cl)cc3)ccc21,-20,-1,11,2,37*,26%,?
CC(=O)c1ccc(NC(=O)CN2CCN(c3ncccn3)CC2)cc1,21,74*,47*,-23,77*,?,?
CC(=O)N1CCC(N2CCN(c3ccccc3F)CC2)CC1,2,75*,41*,-20,71*,?,?
COc1ccc(NC(=O)C(=O)NCCN2CCN(C(=O)c3cccs3)CC2)cc1,-18,14,1,6,44*,?,7%
CCOc1ccc(/C=N/NC(=O)c2cc(-c3ccccc3)nc3ccccc23)cc1O,-9,·,-5,·,·,1%,7%
O=C(N(Cc1ccccc1)c1ccccn1)C12CC3CC(CC(C3)C1)C2,-2,4,8,-7,-4,·,·
CCCC12CN3CCN(CC(C3)/C1=N\NC(=O)c1ccc(F)cc1)C2,-9,2,6,-2,1,·,·
c1ccc2nc(N3CCN(Cc4ccc5c(c4)OCO5)CC3)cnc2c1,-27,-1,-3,-15,-18,·,·
COc1ccc(CCNC(=O)C(=O)NCC(c2ccco2)S(=O)(=O)c2ccccc2)cc1OC (stereo not drawn),·,-3,·,-6,·,·,·
CCOc1ccc(-c2nonc2NC(=O)c2oc3c(C)c(C)ccc3c2C)cc1OCC,·,0,·,6,·,·,·
Cc1ccc2c(Sc3ccc(Cl)cc3)c(C(=O)N3CCC(C)CC3)[nH]c2c1,·,·,·,-1,·,·,·
O=C(O)/C(=C\c1cccc(F)c1)c1ccc(S(=O)(=O)N2CCCCC2)s1,10,-1,-6,6,-11,·,·
COc1ccc(OC)c(NC(=O)CSc2ccnc(=O)[nH]2)c1,·,·,·,-1,·,·,·
CCOc1ccc(NC(=O)Cn2cc(C(=O)c3ccccc3)c(=O)c3cc4c(cc32)OCCO4)cc1,·,0,·,17,·,·,·
Cc1cc(NC(=O)CSc2nc3cc(Cl)ccc3c(=O)n2CC(C)C)no1,·,1,·,-4,-8,·,·
COc1ccc(/C=N/NC(=O)CCn2cnc3ccccc32)cc1,-2,2,-2,-8,4,-5%,-3%
CC(C)C(=O)NC(C)C(c1cccs1)N1CCN(c2ccccc2)CC1 (stereo not drawn),-13,1,1,17,-10,·,·
Cc1c(Cl)cccc1NC(=O)Cn1c(=O)n(Cc2ccco2)c(=O)c2sc3ccccc3c21,·,-1,·,4,·,·,·
CCCN1Cc2cccc(C(=O)Nc3cccc(C(=O)OCC)c3)c2C1=O,·,1,·,3,·,·,·
O=C(c1ccccc1)N1CCN(Cc2cccc(Oc3ccccc3)c2)CC1,-6,49*,1,-31,-1,8%,6%
CS(=O)(=O)N(CCCC(=O)N1CCCCCC1)c1cccc(Cl)c1,-10,0,-4,8,26,-7%,-1%
Cc1cc(N2CCOCC2)nc(N)n1,-3,41*,-2,-9,26,-3%,-3%
O=S1(=O)CC(O)C(NCCO)C1 (stereo not drawn),-2,1,1,-2,-48,·,·
SMILES,D2 PAM-1,D2 ag-1,D2 ag-2,D2 PAM-2,D2 antagonist,D3 arrestin ag,D2 ag-3
Cc1ccc(NC(=O)c2nc[nH]c2C(=O)N2CCN(C(=O)OC(C)(C)C)CC2)cc1,-7,-1,-2,-12,15,-7%,-2%
CCOC(=O)COc1ccc(CC)cc1C(=O)c1ccn2nc(-c3ccc(Cl)cc3)cc2n1,·,1,·,2,·,·,·
N/C(=N\N=C/c1ccc(F)cc1)N/N=C\c1ccc(F)cc1,-44,-2,4,4,40*,·,·
CN(Cc1ccccc1)c1ccc2cc(S(=O)(=O)N3CCCCC3)ccc2n1,·,·,·,7,·,·,·
COc1ccc(CN2CCN(C(=O)c3ccco3)CC2)cc1OCc1ccccc1,0,83*,?,-16,71*,?,18µM*
Cc1cccc(C(=O)NC(=O)Nc2ccc(-n3nc(C(F)(F)F)cc3C(F)(F)F)cc2)c1,·,0,·,-2,·,·,·
CC1CCCCN1C(=O)Cn1c(SCC(=O)N(C)c2ccccc2)nc2ccccc21 (stereo not drawn),·,2,·,0,·,·,·
CC1CCC/C(=N/Nc2nc3ccccc3s2)C1 (stereo not drawn),-8,-1,-12,5,-3,·,·
CCN1C(=O)CSc2ccc(C(=O)NCc3ccccc3)cc21,-31,0,2,-14,-21,·,·
COc1ccc(CSc2nc(C)cc(=O)[nH]2)cc1Br,0,1,-1,2,3,·,·
CCOc1ccc(/C(O)=C2/C(=O)C(=O)N(c3ncccn3)C2c2ccccc2)cc1 (stereo not drawn),-11,50*,-8,-18,-5,-9%,-5%
OC(CSc1ccc(F)cc1)CN1CCN(c2ccccc2)CC1 (stereo not drawn),-17,80*,?,-24,76*,-3%,20%
COc1cccc(CN2CCC(Oc3ccc(C(=O)N4CCCCC4)cc3)CC2)c1,-18,0,-3,-2,-9,·,·
CCc1nc2ccc(C(=O)NCCc3ccc(OC)c(OC)c3)cc2nc1CC,8,0,4,3,-1,·,·
FCCCOc1ccc(CN2CCN(c3ccccc3F)CC2)cc1,-7,·,8,-23,·,?,?
CC1CC(C)(C)NC(=S)N1CC(=O)N1CCN(Cc2ccccc2)CC1 (stereo not drawn),-2,0,0,0,-6,·,·
O=C(Nc1ccc2ccccc2c1)N1CCCN(CCOc2ccccc2)CC1,-6,38*,3,-22,-1,10%,1%
